# Compound activity: PubChem BioAssay, National Center for Advancing Translational Sciences (NCATS)
# A selection: hits, their analogues and other compounds. The true share with any hit is near 4.6%.
# Vaccinia mCherry: qHTS for Stage-Specific Inhibitors of Vaccinia Orthopoxvirus: mCherry Reporter Primary qHTS; Potency, µM (titrated, usually from 36.5 µM), most hits filed as inhibitors; Vaccinia virus mCherry reporter infection, fluorescence; 310,000 tested, 0.63% active; calls by dose curve; tested in A549 cells; note: nearly all actives have a fitted effect of over 35% in size
# LASV entry inh: qHTS for Inhibitors of binding or entry into cells for Lassa Virus; 300,000 tested, 1.2% active; Lassa virus pseudotype entry inhibition, cell reporter; Potency, µM (highest dose often 37.9 µM), hits mostly inhibitors; calls by dose curve; tested in HEK293 cells; note: nearly all actives have a fitted effect of over 50% in size
# MARV entry inh: qHTS for inhibitors of binding or entry into cells for Marburg Virus; Marburg virus pseudotyped entry inhibition, cell reporter; Potency, µM (highest dose often 37.8 µM), most hits filed as inhibitors; 300,000 tested, 1.8% active; calls by dose curve; tested in HEK293 cells
# HCV inhibitor: qHTS Assay for Inhibitors of Hepatitis C Virus (HCV) | Huh7.5.1 HCVcc-Cre infection, luciferase reporter, 44 h | Potency, µM (top dose mostly 41.8 µM), actives largely listed as inhibitors | 340,000 tested, 3.4% active; active = well fitted inhibition curve with a large enough effect; inconclusive = small, poorly fitted or top-dose-only effect, or another doubt; inactive = no such curve, though single readings can be large or run the other way
#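 Compounds are dispensed onto cells plated 4 h earlier at 1,000 per well, with HCVcc-Cre virus (about 0.5 moi) added next. Following 44 h of culture, luminescent signal is measured for 15 sec after 15 min with substrate at room temperature.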
# VACV Venus inh: qHTS for Stage-Specific Inhibitors of Vaccinia Orthopoxvirus: Venus Reporter Primary qHTS. Vaccinia virus Venus reporter expression, fluorescence. Potency, µM (top dose mostly 36.5 µM), most hits filed as inhibitors. 330,000 tested, 0.46% active; calls by dose curve; tested in A549 cells; note: nearly all actives have a fitted effect of over 30% in size
# Numbers stand for hits; i = inactive; ? = inconclusive; nt = no result given; ! = repeats disagree; [ ] = dose if it differs, or a comment.
SMILES,Vaccinia mCherry,LASV entry inh,MARV entry inh,HCV inhibitor,VACV Venus inh
CNC(=S)N/N=C/c1ccc(N(C)C)cc1,i,i,i,i,i
Cc1ccc(-c2nc(CS(=O)(=O)CC(=O)NCCc3ccccc3)c(C)o2)cc1,i,i,i,nt,i
COCC(C)n1c(-c2ccc3c(c2)NC(=O)CO3)csc1=Nc1ccc(OC(F)F)cc1 (configuration not stated),?,?,?,10µM,?
COc1cccc(/C=N/Nc2nc(Nc3ccccc3)nc(-n3nc(C)cc3C)n2)c1O,nt,15.8µM,?,8.91µM,?
NC(=O)[C@@H]1CCCN1C(=O)CC1(c2cccc(F)c2)CC(=O)N(C2CCCC2)C1=O (some centres not stated),i,nt,nt,nt,i
Cc1cc2nn(-c3ccc(F)cc3)nc2cc1NC(=O)c1cccc2c(Cl)cccc12,i,i,i,nt,i
CN(C)c1ccc(/C=C2\C=Cc3ccccc32)cc1N,i,nt,nt,nt,i
OCCN1CCN(C2CCC(c3ccc(F)cc3)c3ccc(F)cc32)CC1 (configuration not stated),?,?,3.98µM,3.98µM,?
O[C@H]1C[C@H](c2ccc(Cl)cc2)N(CC2CCCCC2)C[C@@H]1n1cc(-c2ccc(F)cc2)nn1,i,nt,nt,nt,i
COc1ccc(N(C(=O)c2ccccc2F)S(=O)(=O)c2ccc3c(c2)n(C)c(=O)n3C)cc1,i,i,i,nt,i
c1ccc(C(NCc2cccnc2)(c2ccccc2)c2ccccc2)cc1,nt,8.2µM,i,nt,nt
CCc1ccccc1N1C(=O)CN(Cc2cc(OC)c(OC)c(OC)c2)C1=S,i,?,?,31.6µM,i
COc1ccc(NC(=O)Nc2nnc(N3CCCCCC3)s2)c(OC)c1,i,i,?,nt,i
COc1ccc(/C=N/NC(=O)COc2ccccc2-c2ccccc2)cc1,?,?,?,5.6µM,3.5µM
O=C(COC(=O)c1cc([N+](=O)[O-])ccc1N1CCOCC1)Nc1cccc(F)c1,nt,nt,nt,13µM,nt
COC(=O)c1ccccc1-c1ccc(/C=N/Nc2nc(N3CCCC3)nc(N3CCCC3)n2)o1,i,?,?,11.2µM,i
O=C(Nc1ccc(-c2csc(Nc3ccccc3)n2)cc1)c1cc([N+](=O)[O-])cc(C(F)(F)F)c1,15.8µM,nt,nt,?,?
CCCCCCN1C[C@H](n2cc(-c3ccc(F)cc3)nn2)[C@@H](O)C[C@@H]1c1ccc(Cl)cc1,?,nt,nt,nt,14.1µM
Cc1ccc(OCCn2c(C3CC(=O)N(Cc4ccc(F)cc4)C3)nc3ccccc32)c(C)c1 (configuration not stated),i,?,?,nt,?
COc1cc(CNCCc2ccccc2)cc(Br)c1OCC(=O)Nc1ccccc1C,nt,i,21µM,?,nt
COc1cc2c(cc1OC)-c1cc(NC3CCCCCCC3)nc(=O)n1CC2,i[1.46 µM],14.1µM,?,i,i
COc1ccccc1N(C)S(=O)(=O)c1ccc(C(=O)NCC(c2ccco2)N2CCCCC2)cc1 (configuration not stated),nt,nt,nt,22µM,nt
CNC(=O)c1cccc(-n2c(C)nc3cccnc32)c1C,i,i,nt,nt,i
Cc1ccc(Nc2nc(N/N=C/c3c[nH]c4ccccc34)nc(N3CCOCC3)n2)cc1,?,15µM,0.21µM,?,?
CCCCN(CCCC)S(=O)(=O)c1ccc2oc(C(=O)NCc3ccccc3)c(C)c2c1,i,i,nt,nt,i
SMILES,Vaccinia mCherry,LASV entry inh,MARV entry inh,HCV inhibitor,VACV Venus inh
CC(C)(C)NC(=O)C(c1c[nH]c2ccccc12)N(C(=O)Cn1nnc(-c2ccc(Cl)cc2)n1)c1ccccc1F (configuration not stated),i,?,?,10µM,?
COc1ccccc1N(CC(=O)Nc1ccc(S(=O)(=O)N2CCOCC2)cc1)S(C)(=O)=O,i,nt,?,i,i
Cc1ccc(S(=O)(=O)Nc2ccc(NC(=O)Nc3cccc(C(F)(F)F)c3)cc2)cc1,11µM,?,?,?,?
Nc1nc(-c2ccccn2)nc(N)c1Cc1ccccc1F,i,?,?,?,i
O=C(NCc1nc2ccccc2[nH]1)c1ccc(Cl)c(S(=O)(=O)N2CCCC2)c1,i[1.46 µM],i,i,i,?
CC(C)(C)c1ccc(O[C@@H]2[C@H](O)CO[C@@H]2/C=C/C#Cc2ccccc2)cc1,nt,nt,i,nt,nt
Cc1nc2c(-c3ccc(Cl)cc3)cnn2c(N)c1-c1ccc(F)cc1,nt,nt,nt,i,nt
CN(C)c1ccc(/C=C/c2ccc3ccccc3[n+]2C)cc1,i,?,?,0.891µM,i
COC(=O)c1ccc(NC(=O)c2cc(-c3ccccn3)nc3ccccc23)cc1,i,i,i,i,i
CCN(CC)CCN(C(=O)CCS(=O)(=O)c1ccccc1)c1nc2c(C)cc(C)cc2s1,14.1µM,?,?,?,?
CC(C)(C)OC(=O)N1CCCC(C(=O)Nc2cccc(C(=O)NCCCc3ccccc3)c2)C1 (configuration not stated),i,nt,?,?,i
O=C(CSc1nc2ccccc2nc1Cc1ccccc1)N1CCCc2ccccc21,i,?,nt,nt,i
CCOc1ccc(NC(=O)CN2CCN(Cc3ccccc3)S2(=O)=O)cc1,i,i,nt,nt,i
CCOC(=O)c1c(NC(=O)CSc2nnc(N)s2)sc(C)c1-c1ccc(C)cc1,nt,nt,nt,25µM,nt
CCc1ccc(-c2nc(NC(=O)c3ccc(OCC(=O)Nc4ccc(F)cc4)c(OC)c3)sc2C)cc1,i,i,?,?,i
CCC(/C=C1\Sc2ccc(OC)cc2N1CCO)=C\c1sc2ccc(OC)cc2[n+]1CCO,i,?,?,5µM,i
COc1ccc(CCNC(=O)c2ccc(Cn3c(=O)c4ccccc4n(Cc4ccc(F)cc4Cl)c3=O)cc2)cc1OC,i,i,?,nt,i
COCCCNC(=O)C[C@H]1C[C@H](C(=O)N2CCCCC2)[C@@]2(CCc3ccccc3)c3[nH]c4cc(-c5ccco5)ccc4c3CCN2C1=O,i,nt,nt,i,?
Cc1cc(C)nc(SC2=CS(=O)(=O)c3ccccc32)n1,13µM,?,4.5µM,i,2µM
COc1ccc(C(=O)Nc2nc(CC(=O)NCCc3ccccc3)cs2)cc1,i,i,i,10µM,i
CN1c2ccccc2C(C)(C)C12CC(c1ccc(S(=O)(=O)N3CCCCC3)cc1)=NO2 (configuration not stated),i,0.18µM,0.16µM,i,i
Cc1cc(/C=C/c2ccc3cc(N(C)C)ccc3[n+]2C)c(C)n1-c1ccccc1,i,nt,nt,nt,i
O=C1c2ccccc2C(=Cc2cccnc2)c2ccccc21,i,nt,nt,nt,i
Cc1oc(-c2ccccc2NC(=O)C2CCC2)nc1CNC(=O)c1ccc2ccccc2c1,i,nt,nt,nt,i
CCN1CCN(c2ccc(Nc3ccnc4ccccc34)cc2)CC1,nt,nt,nt,11µM,nt
Cc1ccc(NC(=O)c2ccc([N+](=O)[O-])o2)cc1C,?,?,?,13µM,?
O=C(NCc1ccco1)/C(=C/c1cccc(C(F)(F)F)c1)c1nc2ccccc2[nH]1,i,?,?,16µM,i
COc1ccc(C(=O)/C=C/c2ccc(O)cc2)cc1,i,nt,nt,i,i
CSCCC(NC(=O)c1ccccc1)C(=O)N1CCN(C(c2ccccc2)c2ccccc2)CC1 (configuration not stated),?,14µM,i,13µM,?
COCCN(Cc1ccccc1)C(=O)c1cccc(S(=O)(=O)N2CCCc3ccccc32)c1,nt,nt,nt,10µM,nt
